Assay results as given in ChEMBL document CHEMBL1157539, “Thousands of chemical starting points for antimalarial lead identification” (Nature, 2010).
“And” between values parts separate entries of the source, which are not always exact repeats. Equal values may be shown once.

Assays:
Assay type in all cases: functional
Plasmodium falciparum [1] = assay: GSK_TCMDC: Inhibition of Plasmodium falciparum 3D7 in whole red blood cells, using parasite LDH activity as an index of growth. Test compounds present at 2uM
Plasmodium falciparum [2] = assay: GSK_TCMDC: Inhibition of Plasmodium falciparum Dd2 in whole red blood cells, using parasite LDH activity as an index of growth. Test compounds present at 2uM
HepG2 = assay: GSK_TCMDC: Percent inhibition of human HepG2 cell line. Test compounds present at 10uM.

O=C(C=Cc1ccccc1O)N1CCC(CN2CCC(c3c[nH]c4ccccc34)CC2)CC1
Inhibition (Plasmodium falciparum [1]): 98%
Inhibition (Plasmodium falciparum [2]): 43%
Inhibition (HepG2): 27%

NCc1ccc(-c2ccccc2CN(C(=O)Nc2ccccc2)C2CCN(Cc3ccccc3)CC2)cc1.O=C(O)C(F)(F)F
Inhibition (Plasmodium falciparum [1]): 100%
Inhibition (Plasmodium falciparum [2]): 35%
Inhibition (HepG2): 36%

CC(C)CNCc1ccc(-c2ccc(CN(C(=O)NC3CCCCC3)C3CCN(Cc4ccccc4)CC3)cc2)cc1.O=C(O)C(F)(F)F
Inhibition (Plasmodium falciparum [1]): 100%
Inhibition (Plasmodium falciparum [2]): 88%
Inhibition (HepG2): 39%

O=C(C=C1c2ccccc2-c2ccccc21)NC1CCC(CN2CCC(c3c[nH]c4ccccc34)CC2)CC1 (stereo not drawn)
Inhibition (Plasmodium falciparum [1]): 99% and 100%
Inhibition (Plasmodium falciparum [2]): 64% and 67%
Inhibition (HepG2): 21% and 54%

S=C(NCCc1ccc(Cl)cc1)N1CCC(CN2CCC(c3c[nH]c4ccccc34)CC2)CC1
Inhibition (Plasmodium falciparum [1]): 90%
Inhibition (Plasmodium falciparum [2]): 7%
Inhibition (HepG2): 31%

O=C(NC1CCC(CN2CCC(c3c[nH]c4ccccc34)CC2)CC1)c1ccc(-c2cc(C(F)(F)F)ccc2Cl)o1 (stereo not drawn)
Inhibition (Plasmodium falciparum [1]): 100%
Inhibition (Plasmodium falciparum [2]): 34%
Inhibition (HepG2): 5%

Cc1[nH]c2cc(F)ccc2c1C1=CCN(CCCCC2(C)C(=O)Nc3ccccc32)CC1 (stereo not drawn)
Inhibition (Plasmodium falciparum [1]): 93%
Inhibition (Plasmodium falciparum [2]): 90%
Inhibition (HepG2): 13%

CC(Cc1ccc(Oc2ccc(Cl)cc2)cc1)NCC(O)c1cccc(Cl)c1 (stereo not drawn)
Inhibition (Plasmodium falciparum [1]): 99%
Inhibition (Plasmodium falciparum [2]): 98%
Inhibition (HepG2): 3%

Cc1ccccc1CNCC(O)c1cccc(C(F)(F)F)c1 (stereo not drawn)
Inhibition (Plasmodium falciparum [1]): 99%
Inhibition (Plasmodium falciparum [2]): 77%
Inhibition (HepG2): 5%

Cc1[nH]c2c(C)cc(NS(C)(=O)=O)cc2c1C1CCN(CC2CCN(C(=O)/C=C/c3ccc(Cl)c(Cl)c3)CC2)CC1
Inhibition (Plasmodium falciparum [1]): 100%
Inhibition (Plasmodium falciparum [2]): 99%
Inhibition (HepG2): 33%

CC[C@H]1CN2CC[C@H]1C[C@H]2[C@H](O)c1cc(-c2ccc3ccccc3c2)nc2ccc(OC)cc12.Cl
Inhibition (Plasmodium falciparum [1]): 99%
Inhibition (Plasmodium falciparum [2]): 99%
Inhibition (HepG2): 49%

CC(=O)C1(c2ccccc2)CCN(CCC(NC(=O)c2cc(C(F)(F)F)cc(C(F)(F)F)c2)c2ccc(Cl)c(Cl)c2)CC1.Cl (stereo not drawn)
Inhibition (Plasmodium falciparum [1]): 91%
Inhibition (Plasmodium falciparum [2]): 82%
Inhibition (HepG2): 9%

O=C(/C=C/c1ccc(Cl)c(Cl)c1)NCC1CCC(CN2CCC(c3c[nH]c4ccccc34)CC2)CC1 (stereo not drawn)
Inhibition (Plasmodium falciparum [1]): 100%
Inhibition (Plasmodium falciparum [2]): 93%
Inhibition (HepG2): 54%

COc1cccc(C=CC(=O)NC2CCC(CN3CCC(c4c[nH]c5ccccc45)CC3)CC2)c1OC (stereo not drawn)
Inhibition (Plasmodium falciparum [1]): 100%
Inhibition (Plasmodium falciparum [2]): 40%
Inhibition (HepG2): 37%

CC(=O)N(Cc1ccccc1-c1cccc(CNCc2ccc3c(c2)OCO3)c1)C1CCN(Cc2ccccc2)CC1.O=C(O)C(F)(F)F
Inhibition (Plasmodium falciparum [1]): 85%
Inhibition (Plasmodium falciparum [2]): 44%
Inhibition (HepG2): 17%

CC[C@H]1CN2CC[C@H]1C[C@H]2C(O)c1cc(OC)nc2ccccc12 (stereo partly drawn)
Inhibition (Plasmodium falciparum [1]): 100%
Inhibition (Plasmodium falciparum [2]): 98%
Inhibition (HepG2): 0%

S=C(NCCc1ccc(Cl)cc1)NC1CCC(CN2CCC(c3c[nH]c4ccccc34)CC2)CC1 (stereo not drawn)
Inhibition (Plasmodium falciparum [1]): 100%
Inhibition (Plasmodium falciparum [2]): 84% and 34%
Inhibition (HepG2): 42% and 37%

O=C(NC1CCC(N2CCC3(CC2)C(=O)NCN3c2ccccc2)CC1)c1cc2ccccc2[nH]1 (stereo not drawn)
Inhibition (Plasmodium falciparum [1]): 98%
Inhibition (Plasmodium falciparum [2]): 40%
Inhibition (HepG2): 0%

Cc1cc2cc(CNCCc3ccccc3Br)ccc2nc1N.Cl
Inhibition (Plasmodium falciparum [1]): 98%
Inhibition (Plasmodium falciparum [2]): 91%
Inhibition (HepG2): 31%

CCCCCCCn1c(=O)c(C(=O)Nc2c(C)cccc2C)c(O)c2ccccc21
Inhibition (Plasmodium falciparum [1]): 90%
Inhibition (Plasmodium falciparum [2]): 42%
Inhibition (HepG2): 6%

Br.CC[C@H]1CN2CC[C@H]1C[C@H]2[C@H](O)c1ccnc2ccc(OC)cc12
Inhibition (Plasmodium falciparum [1]): 100%
Inhibition (Plasmodium falciparum [2]): 62%
Inhibition (HepG2): 0%

Br.CCOC(=O)c1ccc(CC(C)NCC(O)c2cccc(C(F)(F)F)c2)cc1 (stereo not drawn)
Inhibition (Plasmodium falciparum [1]): 100%
Inhibition (Plasmodium falciparum [2]): 98%
Inhibition (HepG2): 5%

CC(=O)C1(c2ccccc2)CCN(CCC2(c3ccc(Cl)c(Cl)c3)CN(C(=O)C3CCCCC3)CCO2)CC1 (stereo not drawn)
Inhibition (Plasmodium falciparum [1]): 100%
Inhibition (Plasmodium falciparum [2]): 99%
Inhibition (HepG2): 3%

CC(Cc1ccc(OCc2ccc(CCN(C)C)cc2)cc1)NCCc1cccc(Cl)c1 (stereo not drawn)
Inhibition (Plasmodium falciparum [1]): 100%
Inhibition (Plasmodium falciparum [2]): 78%
Inhibition (HepG2): 42%

Br.COc1ccc(C[C@@H](C)NC[C@H](O)c2cccc(Cl)c2)cc1F
Inhibition (Plasmodium falciparum [1]): 88%
Inhibition (Plasmodium falciparum [2]): 76%
Inhibition (HepG2): 2%

Cc1ccc(CC(C)NCC(O)c2cccc([N+](=O)[O-])c2)cc1 (stereo not drawn)
Inhibition (Plasmodium falciparum [1]): 97%
Inhibition (Plasmodium falciparum [2]): 85%
Inhibition (HepG2): 0%

Cc1ccc(C2(O)CC3CCC(C2)N3C)cc1 (stereo not drawn)
Inhibition (Plasmodium falciparum [1]): 92%
Inhibition (Plasmodium falciparum [2]): 16%
Inhibition (HepG2): 0%

COc1cc(/C=C/C(=O)NC2CCC(CN3CCC(c4c[nH]c5ccccc45)CC3)CC2)ccc1O (stereo not drawn)
Inhibition (Plasmodium falciparum [1]): 98% and 99%
Inhibition (Plasmodium falciparum [2]): 45% and 44%
Inhibition (HepG2): 11% and 19%

CC(Cc1ccc(OCc2ccccc2)c(Cl)c1)NCC(O)c1cccc(C(F)(F)F)c1 (stereo not drawn)
Inhibition (Plasmodium falciparum [1]): 97%
Inhibition (Plasmodium falciparum [2]): 95%
Inhibition (HepG2): 0%

CN(C)c1cccc(CCNCCc2c[nH]c3ccc(Cl)cc23)c1.O=C(O)C(=O)O
Inhibition (Plasmodium falciparum [1]): 94%
Inhibition (Plasmodium falciparum [2]): 75%
Inhibition (HepG2): 19%

COC(C(=O)OCCC1CCCN1C)(c1ccccc1)C1CCCCC1 (stereo not drawn)
Inhibition (Plasmodium falciparum [1]): 100%
Inhibition (Plasmodium falciparum [2]): 5%
Inhibition (HepG2): 3%

O=C(/C=C/c1ccc(Cl)cc1Cl)NC1CCC(CN2CCC(c3c[nH]c4ccccc34)CC2)CC1 (stereo not drawn)
Inhibition (Plasmodium falciparum [1]): 100%
Inhibition (Plasmodium falciparum [2]): 79%
Inhibition (HepG2): 37%

O=C(Nc1ccccc1Cl)NC1CCC(CN2CCC(c3c[nH]c4ccccc34)CC2)CC1 (stereo not drawn)
Inhibition (Plasmodium falciparum [1]): 100% and 98%
Inhibition (Plasmodium falciparum [2]): 34% and 31%
Inhibition (HepG2): 32% and 37%

O=C(/C=C/c1ccccc1Cl)NC1CCC(CN2CCC(c3c[nH]c4ccccc34)CC2)CC1 (stereo not drawn)
Inhibition (Plasmodium falciparum [1]): 100% and 99%
Inhibition (Plasmodium falciparum [2]): 51% and 35%
Inhibition (HepG2): 33% and 41%

O=C(c1cc(C(=O)NCc2ccc(Cl)cc2)c(=O)n(Cc2ccc(Cl)cc2)c1)c1cc(Cl)ccc1O
Inhibition (Plasmodium falciparum [1]): 80%
Inhibition (Plasmodium falciparum [2]): 4%
Inhibition (HepG2): 6%

CNCCN(C)C(=O)Oc1c(Br)c(C)nc(C)c1-c1ccc(Oc2ccc(OC(F)(F)F)cc2)cc1.Cl
Inhibition (Plasmodium falciparum [1]): 98%
Inhibition (Plasmodium falciparum [2]): 98%
Inhibition (HepG2): 19%

CCCN(CCC)CCOC(=O)C(OCC)(c1ccccc1)c1ccccc1
Inhibition (Plasmodium falciparum [1]): 97%
Inhibition (Plasmodium falciparum [2]): 0%
Inhibition (HepG2): 0%

CN1CC=C(c2c[nH]c3ccc(Sc4ccccc4)cc23)CC1.O=C(O)/C=C/C(=O)O
Inhibition (Plasmodium falciparum [1]): 98%
Inhibition (Plasmodium falciparum [2]): 99%
Inhibition (HepG2): 36%

C#CCN1CCC2=C(C1)c1c(O)cc(C(C)C(C)CCc3ccc(F)cc3)cc1OC2(C)C (stereo not drawn)
Inhibition (Plasmodium falciparum [1]): 100%
Inhibition (Plasmodium falciparum [2]): 99%
Inhibition (HepG2): 10%

COC(=O)c1ccc(CC(C)NCC(O)c2cc(Cl)c(N)c(Cl)c2)cc1 (stereo not drawn)
Inhibition (Plasmodium falciparum [1]): 91%
Inhibition (Plasmodium falciparum [2]): 66%
Inhibition (HepG2): 0%

CC[C@H]1CN2CC[C@H]1C[C@H]2[C@H](O)c1cc(-c2ccccc2C)nc2ccc(OC)cc12.Cl
Inhibition (Plasmodium falciparum [1]): 100%
Inhibition (Plasmodium falciparum [2]): 98%
Inhibition (HepG2): 16%

Cc1ccc2c(C3=CCN(CCCCC4(C)C(=O)Nc5ccccc54)CC3)c(C)[nH]c2c1 (stereo not drawn)
Inhibition (Plasmodium falciparum [1]): 95%
Inhibition (Plasmodium falciparum [2]): 91%
Inhibition (HepG2): 9%

COc1cc(C=CC(=O)N2CCC(CN3CCC(c4c[nH]c5ccccc45)CC3)CC2)cc(OC)c1
Inhibition (Plasmodium falciparum [1]): 95%
Inhibition (Plasmodium falciparum [2]): 8%
Inhibition (HepG2): 19%

C=C[C@H]1CN2CC[C@H]1C[C@@H]2[C@@H](O)c1ccnc2ccccc12 [CINCHONINE]
Inhibition (Plasmodium falciparum [1]): 100%
Inhibition (Plasmodium falciparum [2]): 2%
Inhibition (HepG2): 0%

C=C[C@H]1CN2CC[C@@H]1C[C@H]2[C@H](O)c1cc(-c2ccc(F)cc2)nc2ccc(OC)cc12.Cl
Inhibition (Plasmodium falciparum [1]): 99%
Inhibition (Plasmodium falciparum [2]): 98%
Inhibition (HepG2): 5%

CC[C@H]1CN2CC[C@@H]1C[C@H]2[C@H](O)c1cc(N2CCC(C(N)=O)CC2)nc2ccc(OC)cc12
Inhibition (Plasmodium falciparum [1]): 99%
Inhibition (Plasmodium falciparum [2]): 9%
Inhibition (HepG2): 17%

Cl.O=C(CNC1CCCCC1)c1ccc(O)c(O)c1
Inhibition (Plasmodium falciparum [1]): 100%
Inhibition (Plasmodium falciparum [2]): 99%
Inhibition (HepG2): 61%

C/C=C1\CN2CC[C@H]1C[C@H]2[C@H](O)c1ccnc2ccc(OC)cc12
Inhibition (Plasmodium falciparum [1]): 100%
Inhibition (Plasmodium falciparum [2]): 45%
Inhibition (HepG2): 0%

Cn1nc(-c2ccc(S(=O)(=O)N3CCC(CN4CCC(c5c[nH]c6ccccc56)CC4)CC3)s2)cc1C(F)(F)F
Inhibition (Plasmodium falciparum [1]): 93%
Inhibition (Plasmodium falciparum [2]): 48%
Inhibition (HepG2): 16%

C/C=C1\CN2CC[C@H]1C[C@H]2[C@H](O)c1ccnc2ccc(O)cc12
Inhibition (Plasmodium falciparum [1]): 98%
Inhibition (Plasmodium falciparum [2]): 0%
Inhibition (HepG2): 0%

O=c1c2ccccc2nc(/C=C/c2ccc([N+](=O)[O-])cc2)n1-c1ccccn1
Inhibition (Plasmodium falciparum [1]): 98%
Inhibition (Plasmodium falciparum [2]): 96%
Inhibition (HepG2): 5%

Cc1ccc(CC(C)NCC(O)c2cccc(C(F)(F)F)c2)cc1.Cl (stereo not drawn)
Inhibition (Plasmodium falciparum [1]): 99%
Inhibition (Plasmodium falciparum [2]): 97%
Inhibition (HepG2): 6%

CC1CN=C(Nc2ncc(Cl)cc2Cl)N1.Cl (stereo not drawn)
Inhibition (Plasmodium falciparum [1]): 99%
Inhibition (Plasmodium falciparum [2]): 3%
Inhibition (HepG2): 2%

Cc1cc(C)c(CC(C)NCC(O)c2cccc(C(F)(F)F)c2)c(C)c1.Cl (stereo not drawn)
Inhibition (Plasmodium falciparum [1]): 100%
Inhibition (Plasmodium falciparum [2]): 99%
Inhibition (HepG2): 0%

O=C(C=Cc1ccc(Br)cc1)NC1CCC(CN2CCC(c3c[nH]c4ccccc34)CC2)CC1 (stereo not drawn)
Inhibition (Plasmodium falciparum [1]): 100%
Inhibition (Plasmodium falciparum [2]): 98%
Inhibition (HepG2): 71%

Cl.OC(CNC1CCCCCCC1)c1ccc(Cl)c(Cl)c1 (stereo not drawn)
Inhibition (Plasmodium falciparum [1]): 100%
Inhibition (Plasmodium falciparum [2]): 99%
Inhibition (HepG2): 17%

CN1C(=O)OC[C@@H]1Cc1ccc2[nH]cc(C3=CCN(Cc4ccccc4)CC3)c2c1
Inhibition (Plasmodium falciparum [1]): 86%
Inhibition (Plasmodium falciparum [2]): 66%
Inhibition (HepG2): 4%

O=C(C=Cc1cccc(Cl)c1Cl)NC1CCC(CN2CCC(c3c[nH]c4ccccc34)CC2)CC1 (stereo not drawn)
Inhibition (Plasmodium falciparum [1]): 83% and 100%
Inhibition (HepG2): 40% and 33%

CC(Cc1ccc(Sc2ccccc2)cc1)NCC(O)c1cccc(C(F)(F)F)c1 (stereo not drawn)
Inhibition (Plasmodium falciparum [1]): 99%
Inhibition (Plasmodium falciparum [2]): 53%
Inhibition (HepG2): 0%

O=C(Nc1ccccc1C(F)(F)F)NC1CCC(CN2CCC(c3c[nH]c4ccccc34)CC2)CC1 (stereo not drawn)
Inhibition (Plasmodium falciparum [1]): 96% and 86%
Inhibition (HepG2): 46% and 34%
